Reference: the supplement of paper PMC12350171
Where a name gives a salt, the structure may show the parent alone.

The molecules below were run on Haemophilus parainfluenzae (assay: growth AUC normalised to DMSO control (fraction of control); higher = less growth inhibition, active = hit call of the paper). Details: 20 µM;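 active = AUC significantly below DMSO controls by Student t-fit with adjusted P under 0.01; inactive = not significantly reduced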.
Summary of the method: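 Pathogens were passaged twice under anaerobic conditions, then inoculated into pre-reduced mGAM plates at a starting OD578 of 0.01, with compound at 20 μM and 1% DMSO, and sealed with breathable membranes. For Haemophilus parainfluenzae, the medium was supplemented with hemin and NAD. OD578 was read every hour for 24 h in three biological replicates. Growth-curve AUC was calculated by the trapezoidal rule up to the exponential-to-stationary transition and normalised to DMSO controls on the same plate.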

| SMILES | growth AUC normalised to DMSO control |
| --- | --- |
| c1ccc(-c2ccc(C(c3ccccc3)n3ccnc3)cc2)cc1 (centres undefined) [Bifonazole] | 0.998 (inactive) |
| CCCN[C@H]1CCc2nc(N)sc2C1 [Pramipexole dihydrochloride] | 0.985 (inactive) |
| COc1ccc2cc(CCC(C)=O)ccc2c1 [Nabumetone] | 0.997 (inactive) |
| O=C(O)c1cc(-c2ccc(F)cc2F)ccc1O [Diflunisal] | 0.916 (inactive) |
| Cc1cc(CC(=O)O)n(C)c1C(=O)c1ccc(Cl)cc1 [Zomepirac sodium salt] | 0.993 (inactive) |
| CCC(=O)O[C@@H](O[P@](=O)(CCCCc1ccccc1)CC(=O)N1C[C@H](C2CCCCC2)C[C@H]1C(=O)O)C(C)C [Fosinopril] | 1.02 (inactive) |
| CCn1cc(C(=O)O)c(=O)c2cnc(N3CCNCC3)nc21 [Pipemidic acid] | 0.915 (inactive) |
| CC1Cc2ccccc2N1NC(=O)c1ccc(Cl)c(S(N)(=O)=O)c1 (centres undefined) [Indapamide] | 1.03 (inactive) |
| CCc1nc(N)nc(N)c1-c1ccc(Cl)cc1 [Pyrimethamine] | 0.201 (active) |
| CCN(CC)CCCC(C)Nc1ccnc2cc(Cl)ccc12 (centres undefined) [Chloroquine diphosphate] | 1.01 (inactive) |
| O=C(NC(Cc1cc(=O)[nH]c2ccccc12)C(=O)O)c1ccc(Cl)cc1 (centres undefined) [Rebamipide] | 1.01 (inactive) |
| CC(C(=O)O)c1ccc(N2Cc3ccccc3C2=O)cc1 (centres undefined) [Indoprofen] | 1.02 (inactive) |
| Oc1c(Cl)cc(Cl)c2cccnc12 [Chloroxine] | 0.114 (active) |
| N[C@@H](Cc1ccc(O)c(O)c1)C(=O)O [Levodopa] | 1.02 (inactive) |
| COc1cc(Cc2cnc(N)nc2N)cc(OC)c1OC [Trimethoprim] | 0.0255 (active) |
| Cc1cn([C@H]2C=C[C@@H](CO)O2)c(=O)[nH]c1=O [Stavudine] | 1.02 (inactive) |
| CC(C(O)c1ccc(O)cc1)N1CCC(Cc2ccccc2)CC1 (centres undefined) [Ifenprodil tartrate] | 1.01 (inactive) |
| Cc1c(NC(=O)c2cccnc2)c(=O)n(-c2ccccc2)n1C [Nifenazone] | 1.01 (inactive) |
| CC[N+](CC)(CC)CCC(O)(c1ccccc1)C1CCCCC1 (centres undefined) [Tridihexethyl chloride] | 1.05 (inactive) |
| CCC(Cc1c(I)cc(I)c(N)c1I)C(=O)O (centres undefined) [Iopanoic acid] | 0.971 (inactive) |

| SMILES | growth AUC normalised to DMSO control |
| --- | --- |
| COc1cc(N)c(Cl)cc1C(=O)NC1CCN(CCCOc2ccc(F)cc2)CC1OC (centres undefined) [Cisapride] | 1.03 (inactive) |
| COc1c(N2CCNC(C)C2)c(F)cc2c(=O)c(C(=O)O)cn(C3CC3)c12 (centres undefined) [Gatifloxacin] | 0.0535 (active) |
| CCN(CCCCOC(=O)c1ccc(OC)c(OC)c1)C(C)Cc1ccc(OC)cc1 (centres undefined) [Mebeverine hydrochloride] | 1.03 (inactive) |
| C[C@@H]1C[C@H]2[C@@H]3CCC4=CC(=O)C=C[C@]4(C)[C@@]3(Cl)[C@@H](O)C[C@]2(C)[C@@]1(OC(=O)c1ccco1)C(=O)CCl [Mometasone furoate] | 1.05 (inactive) |
| CCCC(=O)Nc1ccc(OCC(O)CNC(C)C)c(C(C)=O)c1 (centres undefined) [Acebutolol hydrochloride] | 1.03 (inactive) |
| CC[C@@H]1C(=O)OC[C@@H]1Cc1cncn1C [Pilocarpine nitrate] | 0.981 (inactive) |
| Fc1ccc([C@@H]2CCNC[C@H]2COc2ccc3c(c2)OCO3)cc1 [Paroxetine hydrochloride] | 0.998 (inactive) |
| CC[N+](C)(CC)CCC[n+]1c(-c2ccccc2)c2cc(N)ccc2c2ccc(N)cc21 [Propidium iodide] | 1.04 (inactive) |
| C#C[C@]1(O)CC[C@H]2[C@@H]3CCC4=CC(=O)CC[C@@H]4[C@H]3CC[C@@]21C [Norethindrone] | 0.989 (inactive) |
| O=C(C1CCCCC1)N1CC(=O)N2CCc3ccccc3C2C1 (centres undefined) [Praziquantel] | 1.04 (inactive) |
| Cc1cc2c(cc1S(N)(=O)=O)S(=O)(=O)CCC2 [Meticrane] | 1.04 (inactive) |
| Nc1nc(Cl)nc2c1ncn2[C@H]1C[C@H](O)[C@@H](CO)O1 [Cladribine] | 1.01 (inactive) |
| C#CCN(C)Cc1ccccc1 [Pargyline hydrochloride] | 0.979 (inactive) |
| CC[N+](C)(C)Cc1ccccc1Br [Bretylium tosylate] | 1.02 (inactive) |
| CCn1cc(C(=O)O)c(=O)c2cc(F)c(N3CCNCC3)cc21 [Norfloxacin] | 0.0519 (active) |
| O=C(O)COC(=O)Cc1ccccc1Nc1c(Cl)cccc1Cl [Aceclofenac] | 1.01 (inactive) |
| C[C@]12C=CC(=O)C=C1CC[C@@H]1[C@@H]2C(=O)C[C@@]2(C)[C@H]1CC[C@]2(O)C(=O)CO [Prednisone] | 1.01 (inactive) |
| CCCCN1CCCCC1C(=O)Nc1c(C)cccc1C (centres undefined) [Bupivacaine hydrochloride] | 0.967 (inactive) |
| O=C(CCCCC(=O)Nc1c(I)cc(I)c(C(=O)O)c1I)Nc1c(I)cc(I)c(C(=O)O)c1I [Iodipamide] | 1.01 (inactive) |
